# Luc counter – Kinase-Glo luciferase inhibition (counter-screen); Q27757; Kinase-Glo luciferase, ATP luminescence, 8 min; Potency, µM (highest dose often 38.3 µM), for the others: at the top dose activity change, negative = inhibition, usual class: inhibitors; 200,000 tested, 0.28% active; further: on the % scale 0 is the no-effect control and ±100 the full control effect; nearly all actives have a fitted effect of over 60% in size
#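 Kinase-Glo luciferase light output from ATP and luciferin was measured with 10 uM ATP, within the enzyme's linear range. Buffer: 50 mM imidazole pH 7.2, 50 mM KCl, 7 mM MgCl2, 0.01% Tween 20, 0.05% BSA; luminescence read after 8 min at ambient temperature.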
# NPC1 promoter act – NPC1 promoter activation | Huh7 NPC1 promoter luciferase reporter, 24 h | 320,000 tested, 2.4% active | Potency, µM (series often up to 9.22 µM), without a hit: at the top dose activation, usual class: activators; further: % of control where 0% means no effect; nearly all actives have a fitted effect of over 60% in size
#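 Stably transfected Huh7 (NPC1 promoter→luciferase), 1500 cells/well in Opti-MEM + 10% FBS, 2 h settle, then compound 24 h at 37 °C. Luminescence after 10 min with Amplite reagent.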
# FLuc counter – inhibits or activates purified firefly luciferase, miR-21 counter-screen; P08659; purified FLuc, Km substrates, luminescence inhibition; Potency, µM (series often up to 57.5 µM), for the others: at the top dose activity change, negative = inhibition, most hits filed as inhibitors; 360,000 tested, 6.9% active; AID 588342;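 further: plate controls were vehicle for no effect and reference inhibitor for full effect; nearly all actives have a fitted effect of over 55% in size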
# Target sequence (P08659 whole entry, looked up): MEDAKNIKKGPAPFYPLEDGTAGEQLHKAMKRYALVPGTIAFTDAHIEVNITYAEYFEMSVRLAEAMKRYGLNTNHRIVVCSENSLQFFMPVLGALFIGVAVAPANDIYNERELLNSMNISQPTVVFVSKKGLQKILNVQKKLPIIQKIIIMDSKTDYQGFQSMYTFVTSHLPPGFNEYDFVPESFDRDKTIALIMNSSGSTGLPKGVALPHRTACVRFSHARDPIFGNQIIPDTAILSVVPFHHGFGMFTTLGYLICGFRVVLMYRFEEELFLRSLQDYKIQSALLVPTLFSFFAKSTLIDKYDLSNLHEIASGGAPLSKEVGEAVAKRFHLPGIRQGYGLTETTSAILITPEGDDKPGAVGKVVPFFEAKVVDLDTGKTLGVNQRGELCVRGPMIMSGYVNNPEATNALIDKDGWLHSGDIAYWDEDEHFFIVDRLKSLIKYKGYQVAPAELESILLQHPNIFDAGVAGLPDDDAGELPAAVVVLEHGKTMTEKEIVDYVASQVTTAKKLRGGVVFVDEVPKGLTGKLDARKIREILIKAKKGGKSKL
#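 Purified P. pyralis luciferase (10nM final) with 10uM D-luciferin and 10uM ATP (Km levels) in 50mM Tris acetate pH 7.5, 10mM Mg acetate, 0.01% Tween-20, 0.05% BSA; qHTS 6-point titration, ~60 µM downward; luminescence read.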
# ELG1 genotoxic – inducers of genotoxicity in HEK293T ELG1-luciferase cells; HEK293T ELG1-luciferase reporter, luminescence, 16 h; Potency, µM (titrated, usually from 46 µM), without a hit: top-dose activity change, positive = activation, usual class: activators; 330,000 tested, 1.3% active; further: % of control where 0% means no effect; nearly all actives have a fitted effect of over 60% in size
#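 Step 1: seed 2,000 HEK293T ELG1-luciferase cells per well. Step 2: add compound or DMSO, incubate 16 hr at 37 °C. Step 3: ONE-Glo, 30 min at room temperature, read luminescence.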
# SMN2 splice enh – SMN2 splice variant enhancement; HEK293 SMN2-luciferase splicing reporter, luminescence, 30-36 h; Potency, µM (highest dose often 46.1 µM), for inactives: at the highest dose activity change, positive = activation, actives largely listed as activators; 210,000 tested, 2.8% active; further: % of control where 0% means no effect; nearly all actives have a fitted effect of over 55% in size
#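 HEK293 cells carry an SMN2 […]–luciferase reporter in which exon 7 inclusion puts luciferase in frame. Cells were plated 10-12 h before compound addition, then incubated 30-36 h at 37C. ONE-Glo luminescence was read; sodium butyrate at 4.5 mM final served as control.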
# Rab9 prom act – activates the Rab9 promoter | Huh7 Rab9 promoter-luciferase reporter, luminescence, 24 h | Potency, µM (series often up to 9.22 µM), inactives show at the top dose activation, negative = inhibition, hits mostly activators | 320,000 tested, 2.8% active; further: % of control where 0% means no effect; nearly all actives have a fitted effect of over 60% in size
#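 Rab9 promoter-driven luciferase in stably transfected Huh7 cells; 1500 cells/well rested 2 h, exposed to compound in DMSO for 24 h at 37 °C, 5% CO2. Luminescence read 10 min after adding luciferase reagent at ambient temperature.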
# * marks the source's active call; other numbers are inactive results; ? = inconclusive; / = no result shown. A selection: hits, their analogues and other compounds. The true share with any hit is near 7.5%. The call rests on the fitted dose curve; in most records, active means well fitted curve in the direction sought with a large enough effect; inconclusive means small, poorly fitted or top-dose-only effect, or another doubt; inactive means no such curve, though single readings can be large; an effect the other way counts as inactive or inconclusive. Potency means the concentration at half of the fitted maximal effect.
SMILES,Luc counter,NPC1 promoter act,FLuc counter,ELG1 genotoxic,SMN2 splice enh,Rab9 prom act
CCc1ccc(-c2cn3nc(C)c(C)nc3n2)cc1,-4%,0.089µM*,0.38µM*,0%,-18%,?
CC12CCC(=O)N1C(C(=O)Nc1nc(-c3cc(F)ccc3F)cs1)CS2 (stereo not drawn),/,-2%,-3%,-1%,/,-1%
COc1ccc(-c2nn(-c3ccccc3)cc2C(=O)O)cc1OC,10%,4%,15µM*,7%,3%,8%
COc1ccc(NC(=S)N2CCCC(c3nc4ccc(C)cc4[nH]3)C2)c(OC)c1 (stereo not drawn),1%,-8%,13µM*,-2%,/,-8%
Cc1ccc(-c2nn3c(C)nnc3c3ccccc23)cc1S(=O)(=O)NCc1ccccc1,3%,-4%,-1%,3%,-7%,3%
O=C(Nc1cccc(-c2nc3ccccc3s2)c1)C1=COCCO1,-2%,-5%,17µM*,10%,21%,-2%
Fc1ccc(N2CCN(Cc3cccn3-c3nnc(N4CCN(C5CCCCC5)CC4)s3)CC2)cc1,/,/,4%,/,/,/
Cc1cccc(OC(=O)c2cc(-c3ccc4c(c3)OCCO4)on2)c1C,/,/,5.4µM*,/,/,/
COc1ccc(C2C(C(=O)O)c3ccccc3C(=O)N2Cc2ccco2)cc1 (stereo not drawn),/,-3%,-3%,-1%,/,-4%
Cc1ccc2ncc3c(-c4ccc(F)cc4)nn(-c4cccc(F)c4)c3c2c1,/,/,-5%,/,/,/
O=C(c1ccccc1)c1cnc(-c2ccc(Cl)cc2)s1,?,0.35µM*,0.34µM*,2.6µM*,?,0.32µM*
COc1cccc(CC(=O)N2CCC(n3nccc3NC(=O)C3CC3)CC2)c1,/,9%,-2%,14%,/,4%
Cc1cc(C=C2C(=O)c3ccccc3C2=O)c(C)n1-c1cccc(C(=O)O)c1,-25%,29%,4.8µM*,26%,-26%,2.5µM*
CCN(CCN1CCCC1)C(=O)c1cc(COc2ccccc2SC)on1,/,2%,-1%,2%,/,-3%
O=C(O)/C=C/c1cccc(NC(=O)Nc2ccc([N+](=O)[O-])cc2)c1,/,-5%,7.6µM*,0%,/,5%
CC(=O)Nc1cccc(-c2csc(Nc3ccccn3)n2)c1,-4%,1.3µM*,1.5µM*,?,11µM*,1.1µM*
CCOC(=O)C1CCN(C(=O)CNC(=O)c2nn(-c3ccc(OC)cc3OC)c(=O)c3ccccc23)CC1,/,4%,9.5µM*,10%,/,13%
CCc1ccc(C(=O)COC(=O)c2ccccc2OC)cc1,/,2.2µM*,0.48µM*,?,/,3.2µM*
COc1ccc2nc(NC(=O)CSC(C)C(=O)Nc3cc(C)on3)sc2c1 (stereo not drawn),/,10%,?,1%,/,-2%
COc1ccc(N2CCN(C(CNC(=O)C(=O)NCCCN(C)C)c3cccnc3)CC2)cc1 (stereo not drawn),/,/,2%,/,/,/
Cc1cccc(-c2nsc(SCC(=O)Nc3nccs3)n2)c1,-2%,4%,-15%,11%,17%,18%
Cc1cc(C)c(S(=O)(=O)NCCc2cc3c(C)ccc(C)c3[nH]c2=O)c(C)c1,/,/,0%,/,-3%,/
NC(=O)c1ccccc1OCc1nnc(-c2ccccc2Br)o1,/,23%,?,20%,/,?
CC1=C(C(=O)NCc2ccc(C)cc2)C2(CCCCC2)OC1=O,/,/,-8%,/,/,/
CCCCCNC(=O)c1ccc2c(c1)ncn2-c1cccc(C)c1,/,/,-11%,/,/,/
SMILES,Luc counter,NPC1 promoter act,FLuc counter,ELG1 genotoxic,SMN2 splice enh,Rab9 prom act
O=C(Nc1ccc(Br)cc1)c1ccco1,-4%,?,13µM*,7.1µM*,11µM*,3.2µM*
O=C(Nc1cccc(S(=O)(=O)N2CCCC2)c1)c1ccc2c(=O)n3c(nc2c1)CCCCC3,-4%,-6%,12µM*,-10%,-57%,-22%
CCCc1cnc2c(c1SCC(=O)Nc1ccccc1F)c(=O)n(C)c(=O)n2C,/,/,-7%,/,/,/
O=C1C(C=NCCCN2CCOCC2)=C(O)c2ccccc21,-3%,-5%,?,15%,-9%,4%
O=C(COC(=O)c1c2c(nc3ccccc13)CCN(Cc1ccccc1)C2)Nc1c(F)cccc1F,2%,-4%,?,-7%,-23%,-7%
Cc1cccc(/N=C/c2nc(-c3ccccc3Br)oc2O)n1,-3%,-1%,7.6µM*,2%,-22%,-2%

# Compound activity (PubChem)
